An excerpt weighted towards active compounds, which were near 2.3% of everything screened.
ALOX15 inhib = qHTS Assay for Inhibitors of 15-hLO (15-human lipoxygenase). Polyunsaturated fatty acid lipoxygenase ALOX15 (Homo sapiens), P16050. 74,000 tested, 1.4% active. purified 15hLO-1, xylenol orange hydroperoxide absorbance. AID 887, 2007. Potency, µM (series often up to 57.1 µM), inactives show at the highest dose activity change, negative = inhibition, most hits filed as inhibitors; also: potency is read from the fitted curve at half-maximal effect; % is scaled to controls: 0 for no effect and ±100 for the full control effect; nearly all actives have a fitted effect of over 55% in size
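Purified human 15hLO-1 (40 nM) in 25 mM Hepes pH 7.5, 0.01% Triton X-100, preincubated 15 min RT with compound, then 50 uM arachidonic acid for 6 min. Hydroperoxide read by ferrous/xylenol orange, 30 min; 573/405 nm absorbance ratio gave progress.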
HBB splice mod = qHTS Assay for Modulators of Hemoglobin Beta Chain Splicing. HBB splicing reporter cell assay, activation; EGFP reporter with mutant IVS2-654 intron; response scale: normalised to 500 nM splice-correcting PNA. 65,000 tested, 0.06% active. AID 925, 2007. Potency, µM (series often up to 46.1 µM), inactives show at the highest dose activation, usual class: activators; also: potency is read from the fitted curve at half-maximal effect; 0% is about no effect
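Compounds were applied for 2 days to HeLa EGFP-654 cells, 500/well in Optimem with 2% FCS. The reporter's EGFP is disrupted by mis-splicing of beta-globin intron IVS2-654. Readout: summed well GFP fluorescence from 488 nm laser scanning; reference was 500 nM antisense […] 654 PNA.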
Epigenetic mod = qHTS Assay for Epigenetic Modulators; mouse C127i GFP locus derepression, cytometry, 30 h; Potency, µM (series often up to 46.1 µM), for the others: top-dose GFP derepression (activation); 68,000 tested, 0.09% active; also: % of control where 0% means no effect
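Read-out is the number of GFP-positive cells, scored as fluorescent objects 20 to 120 um wide, reflecting derepression of a silenced CMV-GFP reporter in murine C127i cells after 30 h compound exposure at 37 C.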
Tau fil binding = qHTS Assay for Tau Filament Binding; recombinant tau filaments, thioflavin S fluorescence, 15 h; filaments grown with octadecylsulfate alongside compound; Potency, µM (doses to about 57.1 µM), for the others: top-dose activity change, negative = inhibition; 71,000 tested, 2% active;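 also: potency is read from the fitted curve at half-maximal effect; % is scaled to controls: 0 for no effect and ±100 for the full control effect; actives lower thioflavin S fluorescence by blocking filaments or displacing dye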
Target sequence (P10636 whole entry, looked up): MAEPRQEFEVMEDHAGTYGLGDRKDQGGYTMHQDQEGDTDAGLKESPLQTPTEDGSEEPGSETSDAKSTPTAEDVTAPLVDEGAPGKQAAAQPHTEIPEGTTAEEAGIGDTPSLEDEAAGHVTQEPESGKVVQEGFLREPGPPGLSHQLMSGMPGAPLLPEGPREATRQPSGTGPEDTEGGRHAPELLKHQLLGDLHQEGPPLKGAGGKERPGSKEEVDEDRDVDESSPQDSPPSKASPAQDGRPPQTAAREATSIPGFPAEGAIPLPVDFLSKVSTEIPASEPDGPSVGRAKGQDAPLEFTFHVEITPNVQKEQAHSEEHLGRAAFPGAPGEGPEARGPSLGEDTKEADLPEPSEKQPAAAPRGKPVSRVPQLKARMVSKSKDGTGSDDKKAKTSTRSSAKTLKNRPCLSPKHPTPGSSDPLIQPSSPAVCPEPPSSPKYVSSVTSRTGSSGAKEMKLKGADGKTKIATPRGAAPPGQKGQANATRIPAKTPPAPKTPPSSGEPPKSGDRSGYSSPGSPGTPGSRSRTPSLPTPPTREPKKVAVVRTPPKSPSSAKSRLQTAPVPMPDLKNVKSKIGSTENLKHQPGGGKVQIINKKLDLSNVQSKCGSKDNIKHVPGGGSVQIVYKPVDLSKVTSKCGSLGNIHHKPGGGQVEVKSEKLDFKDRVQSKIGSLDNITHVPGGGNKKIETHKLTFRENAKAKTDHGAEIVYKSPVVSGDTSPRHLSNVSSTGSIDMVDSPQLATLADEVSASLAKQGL
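Recombinant tau protein (human, 1 uM final) plus 30 uM ODS in HEPES pH 7.4 with NaCl, DTT and thioflavine S. Compound present from the start; fluorescence at 510 nm after 15 h, 37 C.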
ALOX15B inhib = qHTS Assay for Inhibitors of 15-hLO-2 (15-human lipoxygenase 2) | Polyunsaturated fatty acid lipoxygenase ALOX15B (Homo sapiens), O15296 | purified 15hLO-2, xylenol orange hydroperoxide absorbance | Potency, µM (top dose mostly 57.1 µM), for the others: at the top dose activity change, negative = inhibition, most hits filed as inhibitors | 110,000 tested, 0.56% active | AID 881, 2007; also: potency is read from the fitted curve at half-maximal effect; % is scaled to controls: 0 for no effect and ±100 for the full control effect; nearly all actives have a fitted effect of over 60% in size
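Purified human 15hLO-2 (50 nM) preincubated 15 min with compound, then 45 uM arachidonic acid for 90 min at RT in 25 mM Hepes pH 7.5, 0.01% Triton X-100. Hydroperoxide detected by Fe-xylenol orange; 573/405 nm absorbance ratio.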
UbGFP stabilizer = Ubiquitin-GFP Assay; Ubiquitin-GFP reporter cells, proteasome inhibition, GFP fluorescence; response scale: untreated = 0%, 10 µM MG-132 = 100%; Potency, µM (series often up to 45.9 µM), for the others: at the highest dose activation (GFP accumulation), most hits filed as activators; 67,000 tested, under 10 active; AID 526, 2006; active = well fitted activation curve with a large enough effect, not every such curve was filed as active; inconclusive = small, poorly fitted or top-dose-only effect, or another doubt; inactive = no such curve, though single readings can be large or run the other way; also: potency is read from the fitted curve at half-maximal effect
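U2OS cells expressing ubiquitin(G76V)-GFP, seeded overnight in 0.5% FBS medium, then treated 4 hr at 37 C across 46 uM to 2.9 nM. GFP-positive cells counted by laser cytometry (488 ex/515 em); %activity scaled between basal and 10 uM MG-132.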
The depositor's hits bear a star; u = inconclusive; x = no result given; [ ] = dose if it differs, or a comment. Unless noted, calls follow the shape of the dose curve; as a rule, active = well fitted curve in the direction sought with a large enough effect; inconclusive = small, poorly fitted or top-dose-only effect, or another doubt; inactive = no such curve, though single readings can be large; an effect the other way counts as inactive or inconclusive.

SMILES | ALOX15 inhib | HBB splice mod | Epigenetic mod | Tau fil binding | ALOX15B inhib | UbGFP stabilizer
CCOC(=O)C1=C(C)OC(N)=C(C#N)C1c1ccc(C)o1 (centres undefined) | x | x | x | x | -7% | x
CN1CCN(c2nc3c(c(=O)n(C)c(=O)n3C)n2CCSc2nc3ccccc3s2)CC1 | 1.6µM* | 0% | x | -18% | x | -9%
O=C(O)C1CC(=O)N(CCC23CC4CC(CC(C4)C2)C3)C(=Nc2ccccc2)S1 (centres undefined) | -27% | x | x | x | x | x
Cc1ccc(-c2cc(-c3ccc(F)cc3)nc(N)c2C#N)o1 | -1% | 0% | 1% | 0% | u | -6%
Fc1ccc(OCc2nc(-c3ccc(Br)o3)no2)c(F)c1 | 7.9µM* | -1% | x | -13% | -20% | 16%
COc1ccc(N2CCN(c3nc(NC(C)(C)C)nc(N4CCCCC4)n3)CC2)cc1 | -8% | 0% | -3% | 10µM* | 11%[2.29 µM] | 2%
CCCCCSc1nnc2c(n1)OC(C)N(C(C)=O)c1ccccc1-2 (centres undefined) | u | -1% | -4% | 25µM* | -11% | 3%
Cc1ccc(NCc2nc3ccccc3n2C)cc1 | 16µM* | 1% | -3% | -1% | 43% | 8%
COc1ccc(N2CCC(CNC(=O)Nc3ccc(C)c(C)c3)C2)cc1 (centres undefined) | u | -1% | -2% | u | x | 5%
CCN(CC)c1ccc(NC(=O)Nc2cccc(C(C)=O)c2)cc1 | -12% | 2% | 1% | 20µM* | u | 2%
CNc1cc(C)nc(-n2nc(C)cc2C)n1 | 68% | 4%[0.369 µM] | u | 9% | 30% | 6%
CCOC(=O)C1CCN(c2c(NCc3ccc(C(=O)O)cc3)c(=O)c2=O)CC1 | 7% | 0% | x | 8% | x | -3%
Cn1ccc2cc3c(cc21)CCN3C(=O)Nc1cccnc1 | -13%[25.6 µM] | 0% | 0% | 32µM* | 12% | 12%
Clc1cccc(-c2nnc(-c3ccccc3)o2)c1 | -6% | -4% | 2% | 16% | 6% | 9%
O=c1c(O)c(-c2ccc(O)c(O)c2)oc2c(OC[C@H]3O[C@@H](O)[C@@H](O)[C@H](O)[C@@H]3O)c(O)cc(O)c12 | x | x | 7%[9.22 µM] | u | x | 2%
CCOC(=O)C1=C(N)n2c(s/c(=C\c3ccco3)c2=O)=C(C(=O)OC(C)C)C1c1ccco1 (centres undefined) | x | x | -6%[20.6 µM] | x | x | x
CCOC(=O)C(C)Sc1nc(-c2ccco2)cc(C(F)(F)F)c1C#N (centres undefined) | -8% | 0%[57.5 µM] | 0% | 20µM* | -27% | 5%
O=C(Nc1ccc(N2CCCC2)cc1)c1ccc(Br)o1 | u | -1%[0.0738 µM] | -2% | 3.2µM* | -3% | -9%[9.17 µM]
CN(C)c1ccc(N/C=C/C(=O)c2ccccc2)cc1 | u | 2% | 0% | 16µM* | u | -5%
CC1(C)C(=O)NC2=C1C(=O)C(=O)c1ccccc12 | u | x | 1% | u | -7% | 4%
CC(=O)C1=C(C)NC(SCC(=O)c2ccc(Cl)cc2)=C(C#N)C1c1ccco1 (centres undefined) | 13µM* | 9% | -4% | 167% | -13% | 4%
COc1ccc(-c2c3c(=O)n(C)c(=O)n(C)c3cn2C2CCCCC2)cc1 | 25µM* | 0% | 0% | 10% | -23% | -2%
N[C@@H](C(=O)O)[C@H](O)C(=O)O | x | 0% | -1% | -5% | x | 7%
O=C1C(C=Nc2ccccc2O)=C(O)c2ccccc21 | -8% | 0% | 2% | u | -28% | -5%
